Most compounds without a hit are left out; they make up all but 7.4% or so of the library.
ELG1 genotoxic = genotoxicity induction in ELG1-luciferase HEK293T cells | HEK293T ELG1-luciferase reporter, luminescence, 16 h | Potency, µM (highest dose often 46 µM), inactives show top-dose activity change, positive = activation, actives largely listed as activators | 330,000 compounds, 1.3% hits | AID 504466; note: % of control where 0% means no effect; nearly all actives have a fitted effect of over 60% in size
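Cells (2,000/well) expressing the ELG1-luciferase fusion are dosed by pin tool and kept 16 hr at 37 °C, 5% CO2. Signal comes from ONE-Glo luciferase reagent after 30 min at room temperature.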
FLuc modulator = firefly luciferase modulation, counter-screen for miR-21 project | Potency, µM (series often up to 57.5 µM), for inactives: at the highest dose activity change, negative = inhibition, most hits filed as inhibitors | AID 588342 | purified FLuc, Km substrates, luminescence inhibition | 360,000 compounds, 6.9% hits | P08659;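 note: plate controls were vehicle for no effect and reference inhibitor for full effect; nearly all actives have a fitted effect of over 55% in size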
Target sequence (P08659 whole entry, looked up): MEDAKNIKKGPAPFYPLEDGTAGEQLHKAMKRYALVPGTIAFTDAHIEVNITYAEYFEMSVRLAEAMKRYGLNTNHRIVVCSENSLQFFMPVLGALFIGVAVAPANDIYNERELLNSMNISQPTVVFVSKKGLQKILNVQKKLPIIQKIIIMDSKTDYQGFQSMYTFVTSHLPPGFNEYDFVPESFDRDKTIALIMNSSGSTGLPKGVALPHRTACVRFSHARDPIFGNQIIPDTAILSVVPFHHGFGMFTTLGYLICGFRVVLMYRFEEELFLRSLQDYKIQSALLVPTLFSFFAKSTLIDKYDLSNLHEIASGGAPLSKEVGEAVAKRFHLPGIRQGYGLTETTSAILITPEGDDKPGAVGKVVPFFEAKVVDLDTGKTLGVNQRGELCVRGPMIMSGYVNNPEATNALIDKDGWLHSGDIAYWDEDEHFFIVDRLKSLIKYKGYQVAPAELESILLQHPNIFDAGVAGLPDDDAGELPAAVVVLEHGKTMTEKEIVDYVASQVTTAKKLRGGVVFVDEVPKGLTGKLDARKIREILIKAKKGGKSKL
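Purified P. pyralis luciferase (10nM final) with 10uM D-luciferin and 10uM ATP (Km levels) in 50mM Tris acetate pH 7.5, 10mM Mg acetate, 0.01% Tween-20, 0.05% BSA; qHTS 6-point titration, ~60 µM downward; luminescence read.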
Rab9 promoter act = Rab9 promoter activation | Huh7 Rab9 promoter-luciferase reporter, luminescence, 24 h | Potency, µM (top dose mostly 9.22 µM), without a hit: at the top dose activation, negative = inhibition, hits mostly activators | AID 485297 | 320,000 compounds, 2.8% hits; note: % of control where 0% means no effect; nearly all actives have a fitted effect of over 60% in size
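Cell-based reporter: Huh7 stable for Rab9 promoter-driven luciferase, plated in reduced-serum medium with 10% FBS at 1500 cells/well, compound-treated 24 h at 37 °C, luminescence read after 10 min reagent.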
SMN2 splice enh = increases expression of the SMN2 splice variant. HEK293 SMN2-luciferase splicing reporter, luminescence, 30-36 h. Potency, µM (series often up to 46.1 µM), for the others: top-dose activity change, positive = activation, most hits filed as activators. 210,000 compounds, 2.8% hits; note: % of control where 0% means no effect; nearly all actives have a fitted effect of over 55% in size
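qHTS luciferase splicing reporter: luminescence rises when SMN2 exon 7 is included in transfected HEK293 cells. Compound exposure lasted 30-36 h at 37C, with 4.5 mM final sodium butyrate as control, followed by a ONE-Glo read.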
NPC1 promoter act = activators of NPC1 promoter; Potency, µM (series often up to 9.22 µM), for the others: top-dose activation, usual class: activators; Huh7 NPC1 promoter luciferase reporter, 24 h; 320,000 compounds, 2.4% hits; note: % of control where 0% means no effect; nearly all actives have a fitted effect of over 60% in size
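Huh7 cells stably carrying NPC1 promoter–luciferase, plated in Opti-MEM with 10% FBS for 2 h, were exposed to compound in DMSO for 24 h at 37 °C; luciferase reagent was added for 10 min and luminescence read.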
* hit, by the source's call; ? = inconclusive; / = no result shown; [ ] = another dose, or the depositor's remark. Calls come from the whole dose curve; as a rule, active = well fitted curve in the direction sought with a large enough effect; inconclusive = small, poorly fitted or top-dose-only effect, or another doubt; inactive = no such curve, though single readings can be large; an effect the other way counts as inactive or inconclusive. Potency is the fitted concentration of half-maximal effect.

SMILES	ELG1 genotoxic	FLuc modulator	Rab9 promoter act	SMN2 splice enh	NPC1 promoter act
O=[N+]([O-])c1ccc2c(c1)S(=O)(=O)C=C2	/	/	-43%[46.1 µM]	/	-34%[46.1 µM]
Cc1ccc(Nc2cc(-n3cccn3)ncn2)c(C)c1	7.3µM*	11µM*	2.5µM*	24%	3.5µM*
O=C(COc1cccc2cccnc12)Nc1nccs1	?	12µM*	4µM*	?	?
O=C(O)CCC(=O)N1CCN(c2nc3ccccc3s2)CC1	0%	-6%	2%	26%	0%
COc1ccccc1-c1noc(COC(=O)c2ccc(Br)o2)n1	5%	1%	-3%	/	-4%
CN(C)S(=O)(=O)NCCNc1ccc(C(F)(F)F)cc1[N+](=O)[O-]	3%	19µM*	2%	6%	-4%
O=C(NCc1ccncc1)Nc1ccc2c(c1)OCO2	7%	?	?	/	-1%
COc1ccc(-c2cc(C(=O)NCc3ccco3)c3ccccc3n2)cc1	0%	6.7µM*	11%	/	0%
Cc1nc(SCC(=O)Nc2ccc(OCc3ccccc3)cc2)n[nH]1	15%	12µM*	?	/	27%
O=C(CSc1ccc2ccccc2n1)N/N=C/c1ccccc1O	10%	?	-4%	/	-5%
COc1cccc(C(=O)N2c3cc(C)ccc3C(C)(c3ccccc3)CC2(C)C)c1 (stereo not drawn)	/	5%	/	-6%	/
COc1ccc(NC(=O)Cn2c(SCc3ccc(C)cc3)nc3cccnc32)cc1OC	/	0.6µM*	/	/	/
C/C(=N\Nc1ccccn1)c1cccs1	?	6.7µM*	3.2µM*	32µM*	3.5µM*
CCc1c(C)nc(SCC(=O)c2cccs2)c(C#N)c1C	9.2µM*	2.7µM*	?	16µM*	3.2µM*
CCC(C)Nc1ncnc2c1cnn2Cc1ccc(Cl)cc1 (stereo not drawn)	-6%	-1%	-3%	-13%	-4%
CC(C)N(CCC(=O)c1ccc2ccccc2c1)Cc1ccccc1	-5%	-18%	-41%[46.1 µM]	6%	-34%[46.1 µM]
Cc1cccc(-c2noc(Cc3ccc(Cl)cc3)n2)c1	18µM*	?	?	?	28%
COc1ccc(-n2c(O)c(C=Nc3ccccc3)c3ccccc3c2=O)cc1	?	0%	-9%	-3%	-2%
CC(C)CSc1nsc(N)n1	16µM*	?	?	20%	?
c1ccc(C2=NNC(=NCc3ccc4c(c3)OCO4)SC2)cc1	13%	27µM*	?	/	?
O=S(=O)(Nc1ccc2oc(-c3ccccc3)nc2c1)c1ccccc1	6%	?	20%	-14%	3%
CCS/C(N)=N/N=C/c1cc(C)ccc1O	1.2µM*	0.95µM*	?	11µM*	1.6µM*
CCc1ccc(OCc2ccc(C(=O)OC)o2)cc1	?	17µM*	?	/	?
C/C=N/NC(=O)c1cc(Br)ccc1O	-1%	6%	-3%	-10%	1%
COc1ccc(N2C(=O)S[C@@H]3CS(=O)(=O)C[C@@H]32)cc1	1%	1%	-2%	-3%	1%
SMILES	ELG1 genotoxic	FLuc modulator	Rab9 promoter act	SMN2 splice enh	NPC1 promoter act
O=C(Nc1nc2ccccc2[nH]1)c1cc(F)cc(F)c1	?	2.7µM*	0.63µM*	/	1.8µM*
Cc1ccc(Nc2nc3ccccc3o2)cc1F	5.8µM*	6µM*	1.6µM*	?	?
COc1ccc(NC2=NCCCCC2)cc1	-2%	1%	-1%	/	1%
O=C(Nc1ccc2c(c1)CCC2)c1cc(S(=O)(=O)Nc2ccc(F)cc2)c(Cl)cc1Cl	-6%	?	-7%	-92%	-4%
COc1ccccc1/C=N\N=C(\N)c1ccccn1	?	6.7µM*	2.2µM*	16µM*	?
COc1ccc(C(=O)C[n+]2ccc3ccccc3c2C)cc1	1%	-17%	1µM*	/	?
COc1ccc(NC(=O)CN2CCC(C)CC2)c([N+](=O)[O-])c1	16µM*	?	5%	-1%	13%
COc1ccc(C)cc1NC(=O)Nc1ccc2c(c1)CCC2	3%	9.5µM*	0%	/	2%
CC1CCN(S(=O)(=O)c2ccc3c(c2)N(CC(=O)N2CCN(c4ccccc4)CC2)C(=O)CO3)CC1	/	-3%	/	0%	/
Cc1ccccc1CNC(=O)Cn1c(=O)c2cccn2c2cccnc21	/	-6%	/	/	/
COC(=O)N1C2=C(c3ccccc3[C@@H]1CC(=O)Nc1ccc(Br)cc1)[C@@H]1C(=O)N(c3ccccc3)C(=O)[C@@H]1[C@H](C)C2	/	/	/	-4%[9.22 µM]	/
CC(C)CC(NC(=O)C1CCC(C)CC1)C(=O)Nc1ccccc1F (stereo not drawn)	6%	0%	-4%	/	-42%
CCc1ccc(/C=C2\SC(=S)N(CCC(=O)NCCCN3CCOCC3)C2=O)cc1	9%	6.7µM*	-14%	/	15%
CN(C)CCN1C(=O)CC[C@]2(C)C1=CC[C@@H]1[C@@H]2CC[C@]2(C)[C@H]1CC[C@]2(C)O	/	/	/	2%[9.22 µM]	/
O=C(Cn1c(SCc2ccc(F)cc2)nc2cccnc21)Nc1ccccc1F	/	9.5µM*	/	/	/
O=C(CSc1ccccn1)N1CCc2ccccc21	?	11µM*	1.1µM*	11µM*	2.5µM*
Nc1cc(-c2ccc(Br)cc2)[nH]n1	-2%	?	16%	-2%	18%
Cc1ccc(Cl)cc1N1CCN(CCNC(=O)Nc2ccccc2Cl)CC1	/	4%	/	9%	/
COc1ccccc1NC(=O)C1=C(C)Nc2nc(SC)nn2C1c1ccccc1Cl (stereo not drawn)	/	1%	/	3%	/
COc1cc(OC)cc(-c2nc(-c3cccs3)no2)c1	-9%	11µM*	?	26%	?
Cc1ccc(Cl)cc1-n1ncc2c(NCCCn3ccnc3)ncnc21	/	-6%	/	/	/
O=S(=O)(c1ccccc1)N1CCC[C@@]2(CCN(Cc3nccs3)C2)C1	/	/	/	-63%	/
Cc1ccc(-c2nnc(-c3ccccc3)o2)cc1	?	2.7µM*	1.4µM*	2.8µM*	3.2µM*
CCc1ccc(NCc2cc3ccc(OC)cc3n(CC(=O)Nc3ccc(C(C)C)cc3)c2=O)cc1	/	-4%	/	/	/
CN(C)c1ccc(NC(=O)/C=C/c2c(Cl)cccc2Cl)cc1	5%	8.5µM*	25%	?	11%
O=C(COC(=O)c1cnccn1)c1ccc(Br)cc1	14%	15µM*	0%	-12%	2%
CC(C)Cc1cc(C(=O)NCc2ccco2)no1	?	17µM*	4µM*	/	?
CC(C)Cn1nnnc1S(=O)(=O)CCc1ccccc1	/	/	/	18%	/
COc1ccc(C2NN=C(c3ccc(C)cc3)S2)cc1 (stereo not drawn)	?	1.2µM*	0.63µM*	/	92%

Compound activity deposited in PubChem by National Center for Advancing Translational Sciences (NCATS).
